For 40 sequences, sensor-assay potency score (higher = more potent) results are on record in the OligoGym collection.
Also: reference of the scale not given here.

In the first experiment the target is NTRK3. Nature of the experiment: pooled miR-30 sensor sort-seq; sequence = guide strand. The conditions noted are these: shRNA.
For the sequence TTAATGTGCTGCACATACGTGT, the sensor-assay potency score (higher = more potent) was found to be 0.37.

TTCACTAGCAGATTCGCTCCAA: the sensor-assay potency score (higher = more potent) worked out at 0.574.

Sequence TAGAGCTCCATGTCCACGGCGT registered a sensor-assay potency score (higher = more potent) of 0.00985.

Take TTCATTCCAAATTTGGACCGTC: the sensor-assay potency score (higher = more potent) was 0.838.

On to TTGATCTCAGTCTTGCTGCAGA, for which the sensor-assay potency score (higher = more potent) came out at 0.132.

In turn, TAGACATCTCTGGACATGCCGA returned a sensor-assay potency score (higher = more potent) of -0.718.

In turn, TTGACAGGTTTATATAACGCAA gave a sensor-assay potency score (higher = more potent) of -0.787.

TTTGTAGATCTCCTTGATGTTC came in with a sensor-assay potency score (higher = more potent) of -1.01.

The sequence TAGACAGTGAGGGCAACACTGG had a sensor-assay potency score (higher = more potent) of -1.18.

Take TAGAACTTGACAATGTGCTCAT: the sensor-assay potency score (higher = more potent) was found to be 0.762.

The target of another experiment is NUDT12. Described as above. The settings on record: shRNA.
Consider TTAACTTGGCAATATCTCCTTC, for which the sensor-assay potency score (higher = more potent) amounted to 0.732.

Sequence TATTATTACATTCATTTCCAGT registered a sensor-assay potency score (higher = more potent) of -0.883.

On to TTTCTCTAGAATCTTACTGATT, for which the sensor-assay potency score (higher = more potent) was -0.991.

In turn, TATATCTGTGTAGTTCAGCTGA yielded a sensor-assay potency score (higher = more potent) of 0.275.

Turning to TATATTGACAACTTAAAGGTAA, the sensor-assay potency score (higher = more potent) is -0.0673.

As to TTTAACATTATGAAAACCTGGA, the sensor-assay potency score (higher = more potent) worked out at 0.224.

Sequence TTAATTTCTGTAGACACTGCTA showed a sensor-assay potency score (higher = more potent) of 0.0613.

On to TAATAGTATGCTTTTCTCCTTC, for which the sensor-assay potency score (higher = more potent) stood at 0.381.

Take TAGTAAATTAGCTATATGCTTA: the sensor-assay potency score (higher = more potent) was -0.516.

Turning to TTAAATATGTAAATCTGCCTGG, the sensor-assay potency score (higher = more potent) was 0.199.

In the case of TTTTGCTTTCTCTAGAATCTTA, the sensor-assay potency score (higher = more potent) was found to be 0.0347.

The target of the next experiment is NUDT17. Described as above. The conditions noted are these: shRNA.
In turn, TTCTCGAAGCCCTCCGTCCAGC gave a sensor-assay potency score (higher = more potent) of -1.17.

On to TTTGGGTTTGGTTGGATCCGGG, for which the sensor-assay potency score (higher = more potent) is -0.403.

Consider TCTCTGTCCCATCCTCTGCGGC, for which the sensor-assay potency score (higher = more potent) is -1.35.

TTGTCCTCTGCCATGGTTGGGA: the sensor-assay potency score (higher = more potent) is -0.492.

Regarding TTCCACTGCAAGGACAGAGGGT, the sensor-assay potency score (higher = more potent) is -0.741.

ATACAGAACAATGTGATGGTAT showed a sensor-assay potency score (higher = more potent) of 0.6.

In turn, TGTTCCATTCTTCCTTTGCTGG yielded a sensor-assay potency score (higher = more potent) of -1.04.

Consider AGCAAGACAGTCTTGTCGCTGG, for which the sensor-assay potency score (higher = more potent) is -0.353.

With TAGCAAGACAGTCTTGTCGCTG, the sensor-assay potency score (higher = more potent) is -0.0193.

TTAGCAAGACAGTCTTGTCGCT: the sensor-assay potency score (higher = more potent) is 0.135.

Take TTGAGGGCAAACTTGGTTCCAG: the sensor-assay potency score (higher = more potent) is -0.0646.

In turn, TAAGCTGCACTTTTACACGGTG yielded a sensor-assay potency score (higher = more potent) of -0.247.

The next experiment addresses NUDT18. The experiment is described as above. The settings on record: shRNA.
ACTAACACCCACACTGTCTGGG gave a sensor-assay potency score (higher = more potent) of -0.0585.

Sequence AACTTTTGGGGGTTCATCCTGG gave a sensor-assay potency score (higher = more potent) of -0.225.

In the case of TCCTCCATCACCTTCCACCAAG, the sensor-assay potency score (higher = more potent) was -1.79.

Consider TTACTCAGCAACGTGCTCCTCC, for which the sensor-assay potency score (higher = more potent) amounted to 0.514.

ATCACTGTGATCTCGGCCCAGG had a sensor-assay potency score (higher = more potent) of -0.975.

Turning to TAGCTCTTGGGGCAGAATGAGA, the sensor-assay potency score (higher = more potent) was -1.69.

TTGATCTCCACCACCAAGTGGT yielded a sensor-assay potency score (higher = more potent) of 0.0788.
